About 79,000 compounds went through this panel and 15% of them were active in at least one assay; those are over-represented in the sample as a whole. Calls of active or inactive are those of the source. No stated cut-off is given here; in the data, active means growth inhibition above about 70%; inactive means the rest.
experiment: NCI Yeast Anticancer Drug Screen. Data for the rad50 strain (AID 155);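 further: 0% = growth of vehicle-only cultures of the same strain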; settings: S. cerevisiae rad50 strain growth inhibition; at 50.0 µM; hits give high values
In short: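 Growth of the mutant yeast was measured after compound exposure and referenced to vehicle-treated cultures.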

Row | SMILES | growth inhibition
1 | O=[N+]([O-])c1ccc(/C=C/C=C/c2ccccc2)c(Cl)c1 | -8.75% (inactive)
2 | O=c1[nH]n(-c2ccccc2)c(=O)cc1Cl | -0.9% (inactive)
3 | Nc1nc(N)c2cc(S(=O)(=O)c3cccc(C(F)(F)F)c3)ccc2n1 | 34% (inactive)
4 | COc1cc(/C=C(\C#N)C(=O)c2ccccc2)ccc1OCc1ccccc1 | -1.1% (inactive)
5 | CC1(C)/C(=C\CO)C2CCC1C2 (stereo unspecified) | 12.7% (inactive)
6 | COc1cc2c(cc1O)CC[C@@H]1C2CC[C@@]2(C)C1CC[C@@H]2O (stereo partly specified) | -11.6% (inactive)
7 | Cc1ccc(N)cc1[N+](=O)[O-] | 11.8% (inactive)
8 | CCCNc1ccc(C2=NCCCN2)cc1 | 0.55% (inactive)
9 | Cc1cc(OCCO)cc(C)c1Cl | -20.9% (inactive)
10 | O=C(O)C(c1ccccc1)C(O)c1ccccc1 (stereo unspecified) | 5.35% (inactive)
11 | COC(=O)/C=C\C(=O)OC | 16.1% (inactive)
12 | N#CSc1cc(S(N)(=O)=O)ccc1N | 5.65% (inactive)
13 | O=[N+]([O-])c1ccc(N=Nc2ccccc2)cc1 | 11.4% (inactive)
14 | CCCC(=O)Nc1ccc2c(c1)CN1C(=O)c3ccccc3C1=N2 | -11.7% (inactive)
15 | Nc1nc(OCc2ccccc2)c2[nH]cnc2n1 | -15.3% (inactive)
16 | CC1(C)S(=O)(=O)OCCOS1(=O)=O | -25.4% (inactive)
17 | CC1CC(O)C2C3(C)CCCC2(COC3=O)C12CCC1(CCOC1=O)O2 (stereo unspecified) | 4.4% (inactive)
18 | CN(C)Cc1cc(C(C)(C)CC(C)(C)C)ccc1O | 38.2% (inactive)
19 | CC(=O)OCC1=CC2OC(=O)C3=COC(OC4OC(CO)C(O)C(O)C4O)C1C32 (stereo unspecified) | 11.6% (inactive)

Row | SMILES | growth inhibition
20 | O=C(O)COCC(=O)O | 34.1% (inactive)
21 | CCCCC1(CC)COC(CCC)OC1 (stereo unspecified) | 26.4% (inactive)
22 | CCCCC/C=N/Nc1nc(C)cc(=O)[nH]1 | 4.85% (inactive)
23 | NC(=O)c1ccc(N=C(N)N=C(N)N)cc1 | 7.3% (inactive)
24 | O=C(Nc1ccccc1)OCCc1ccccc1 | 45.3% (inactive)
25 | CC1(C)N=C(N)N=C(N)N1c1ccc(Cl)cc1 | 19.7% (inactive)
26 | CC(=O)Nc1cccc(NC(C)=O)n1 | 6.25% (inactive)
27 | c1ncc2[nH]cnc2n1 | -14.6% (inactive)
28 | S=C1CCCCCN1 | 47.6% (inactive)
29 | O=C(NCCNC(=O)c1ccc(Cl)cc1Cl)c1ccc(Cl)cc1Cl | -9.25% (inactive)
30 | Cc1nc2ccccc2c2nnc(SCC(=O)N(Cc3ccccc3)c3ccccc3)n12 | 6.9% (inactive)
31 | C=C1CC/C=C(\C)C(=O)C[C@@H]2[C@@H]1CC2(C)C | 5.85% (inactive)
32 | Cc1ccc(C)n1-c1ccsc1C(=O)NNC(=O)CCl | -13.8% (inactive)
33 | Nc1ccc(N)c([N+](=O)[O-])c1 | -30.9% (inactive)
34 | CC(=Nc1ccccc1)C1=C(O)C(Cc2cccc(F)c2)NC1=O (stereo unspecified) | 5.3% (inactive)
35 | CC(=O)OC(C(=O)O)c1ccccc1 (stereo unspecified) | 15.9% (inactive)
36 | COC(=O)c1[nH]c(=O)c(C#N)c(C(=O)OC)c1C(=O)c1ccccc1 | 5% (inactive)
37 | N#Cc1ccc(NC(=O)Nc2cccc(C#N)c2)cc1 | -3.5% (inactive)
38 | Cc1cc2nc(CO)[nH]c2cc1C | -2.95% (inactive)

experiment: NCI Yeast Anticancer Drug Screen. Data for the mec2-1 strain (AID 157); settings: S. cerevisiae mec2-1 strain, at 50.0 µM, hits give high values
In short: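 Compounds were applied to mec2-1 yeast cells. Their growth was then compared with that of vehicle-treated cultures to give growth inhibition.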

Row | SMILES | growth inhibition
39 | O=[N+]([O-])c1ccc(/C=C/C=C/c2ccccc2)c(Cl)c1 | -18.3% (inactive)
40 | O=c1[nH]n(-c2ccccc2)c(=O)cc1Cl | 2.25% (inactive)
41 | Nc1nc(N)c2cc(S(=O)(=O)c3cccc(C(F)(F)F)c3)ccc2n1 | 24.9% (inactive)
42 | COc1cc(/C=C(\C#N)C(=O)c2ccccc2)ccc1OCc1ccccc1 | -18.8% (inactive)
43 | CC1(C)/C(=C\CO)C2CCC1C2 (stereo unspecified) | 0.05% (inactive)
44 | COc1cc2c(cc1O)CC[C@@H]1C2CC[C@@]2(C)C1CC[C@@H]2O (stereo partly specified) | -13.4% (inactive)
45 | Cc1ccc(N)cc1[N+](=O)[O-] | 2% (inactive)
46 | CCCNc1ccc(C2=NCCCN2)cc1 | -19.1% (inactive)
47 | Cc1cc(OCCO)cc(C)c1Cl | -65.8% (inactive)
48 | O=C(O)C(c1ccccc1)C(O)c1ccccc1 (stereo unspecified) | -21.4% (inactive)
49 | COC(=O)/C=C\C(=O)OC | 6.85% (inactive)
50 | N#CSc1cc(S(N)(=O)=O)ccc1N | -10.2% (inactive)
51 | O=[N+]([O-])c1ccc(N=Nc2ccccc2)cc1 | 12.2% (inactive)
52 | CCCC(=O)Nc1ccc2c(c1)CN1C(=O)c3ccccc3C1=N2 | 1.8% (inactive)
53 | Nc1nc(OCc2ccccc2)c2[nH]cnc2n1 | -0.15% (inactive)
54 | CC1(C)S(=O)(=O)OCCOS1(=O)=O | 16.6% (inactive)
55 | CC1CC(O)C2C3(C)CCCC2(COC3=O)C12CCC1(CCOC1=O)O2 (stereo unspecified) | 8.35% (inactive)
56 | CN(C)Cc1cc(C(C)(C)CC(C)(C)C)ccc1O | -3.2% (inactive)
57 | CC(=O)OCC1=CC2OC(=O)C3=COC(OC4OC(CO)C(O)C(O)C4O)C1C32 (stereo unspecified) | -3.55% (inactive)

Row | SMILES | growth inhibition
58 | O=C(O)COCC(=O)O | -15.2% (inactive)
59 | CCCCC1(CC)COC(CCC)OC1 (stereo unspecified) | 2.15% (inactive)
60 | CCCCC/C=N/Nc1nc(C)cc(=O)[nH]1 | -5.6% (inactive)
61 | NC(=O)c1ccc(N=C(N)N=C(N)N)cc1 | -15.6% (inactive)
62 | O=C(Nc1ccccc1)OCCc1ccccc1 | 37.8% (inactive)
63 | CC1(C)N=C(N)N=C(N)N1c1ccc(Cl)cc1 | 3.35% (inactive)
64 | CC(=O)Nc1cccc(NC(C)=O)n1 | 10.8% (inactive)
65 | c1ncc2[nH]cnc2n1 | -4.1% (inactive)
66 | S=C1CCCCCN1 | 17.8% (inactive)
67 | O=C(NCCNC(=O)c1ccc(Cl)cc1Cl)c1ccc(Cl)cc1Cl | -10.8% (inactive)
68 | Cc1nc2ccccc2c2nnc(SCC(=O)N(Cc3ccccc3)c3ccccc3)n12 | 6.6% (inactive)
69 | C=C1CC/C=C(\C)C(=O)C[C@@H]2[C@@H]1CC2(C)C | 11.8% (inactive)
70 | Cc1ccc(C)n1-c1ccsc1C(=O)NNC(=O)CCl | -17.8% (inactive)
71 | Nc1ccc(N)c([N+](=O)[O-])c1 | -17.8% (inactive)
72 | CC(=Nc1ccccc1)C1=C(O)C(Cc2cccc(F)c2)NC1=O (stereo unspecified) | 4.35% (inactive)
73 | CC(=O)OC(C(=O)O)c1ccccc1 (stereo unspecified) | -12.1% (inactive)
74 | COC(=O)c1[nH]c(=O)c(C#N)c(C(=O)OC)c1C(=O)c1ccccc1 | -6.4% (inactive)
75 | N#Cc1ccc(NC(=O)Nc2cccc(C#N)c2)cc1 | -12.3% (inactive)
76 | Cc1cc2nc(CO)[nH]c2cc1C | -40% (inactive)

From PubChem BioAssay (NCI)
